Assay results published in PubChem BioAssay (Tox21).
Results filed as inconclusive are left out. A call without a number means that no potency is given here. Active and inactive are the calls of the source. Unless noted, the call rests on the fitted dose curve. Bridge positions count the residues as written; N and C are the ends. Square brackets hold non-standard residues; d marks the D form. Peptide text beside a SMILES is read from it. hArg = N=C(N)NCCCC[C@H](N)C(=O)O; Mpa = O=C(O)CCS

What was measured:
[1] = Nuclear factor erythroid 2-related factor 2/antioxidant responsive element (Nrf2/ARE) small molecule agonists: qHTS cell viability counter screen in human keratinocytes (AID 1919968; active means well fitted curve in the direction sought with a large enough effect in the repeat runs; an effect the other way counts as inactive or inconclusive; further: nearly all actives have a fitted effect of over 55% in size; further: potency means the concentration at half of the fitted maximal effect)
Outline: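 Stably transfected HaCaT (KeratinoSens), 1,500/well. Test agents in DMSO were applied for 23 h, 37 C/5% CO2. CellTiter-Fluor was incubated 1 h before the fluorescence read.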

[2] = Nuclear factor erythroid 2-related factor 2/antioxidant responsive element (Nrf2/ARE) small molecule agonists: luciferase reporter gene qHTS assay in human keratinocytes (AID 1919969); further: nearly all actives have a fitted effect of over 35% in size; further: potency means the concentration at half of the fitted maximal effect
[3] = biological target: Gonadotropin-releasing hormone receptor (Homo sapiens) (UniProt P30968); assay: Human gonadotropin-releasing hormone receptor (GnRHR) small molecule agonists, calcium flux assay in GnRHR-HEK293 cells (AID 1920063); further: nearly all actives have a fitted effect of over 35% in size
Gonadotropin-releasing hormone receptor (Homo sapiens), sequence (P30968 whole entry, looked up): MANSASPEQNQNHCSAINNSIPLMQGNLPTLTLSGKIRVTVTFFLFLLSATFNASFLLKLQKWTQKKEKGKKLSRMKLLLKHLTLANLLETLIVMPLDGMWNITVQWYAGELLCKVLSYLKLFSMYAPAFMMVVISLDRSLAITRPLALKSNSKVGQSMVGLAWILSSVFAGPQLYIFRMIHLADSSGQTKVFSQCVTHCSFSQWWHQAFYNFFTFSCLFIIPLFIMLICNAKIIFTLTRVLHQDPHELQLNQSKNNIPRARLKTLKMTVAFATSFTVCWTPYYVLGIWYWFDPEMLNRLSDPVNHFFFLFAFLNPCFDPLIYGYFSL
Outline: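 Stable human GnRHR HEK293 line. 18 h plating, then calcium dye for 1 h at 37 C. Agonist-mode compound addition from DMSO stocks; fluorescence monitored 3 min.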

[4] = biological target: KiSS-1 receptor (Homo sapiens) (UniProt Q969F8); assay: Human kisspeptin (KISS1R) small molecule agonists, calcium flux assay in KISS1R-HEK293 cells (AID 1920064; active means well fitted curve in the direction sought with a large enough effect in the repeat runs; an effect the other way counts as inactive or inconclusive)
KiSS-1 receptor (Homo sapiens), sequence (Q969F8 whole entry, looked up): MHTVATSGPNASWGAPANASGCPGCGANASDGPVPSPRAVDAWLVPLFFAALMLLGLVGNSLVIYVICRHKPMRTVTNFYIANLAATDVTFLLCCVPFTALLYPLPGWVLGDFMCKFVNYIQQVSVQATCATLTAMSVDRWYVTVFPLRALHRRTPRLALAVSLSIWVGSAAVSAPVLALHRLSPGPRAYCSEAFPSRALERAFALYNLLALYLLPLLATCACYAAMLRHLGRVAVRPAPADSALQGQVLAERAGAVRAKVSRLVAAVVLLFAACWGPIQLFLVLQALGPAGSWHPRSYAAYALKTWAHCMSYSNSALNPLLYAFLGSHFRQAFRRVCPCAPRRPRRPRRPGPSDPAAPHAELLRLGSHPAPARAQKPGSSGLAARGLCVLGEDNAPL
Outline: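 After overnight (18 h) culture at 37 C/5% CO2, human KISS1R-HEK293 cells received calcium dye for 1 h, then test compound; emission at 540 nm (excitation 480 nm) was tracked for 3 min.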

[5] = G protein-coupled receptor (GPCR) small molecule agonists, calcium flux assay: HEK293 wild type cell line counter screen (AID 1920065)
Outline: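 Following 18 h incubation at 37 C/5% CO2, plates got calcium dye for 1 h; compounds, ATP or DMSO were then pinned in and fluorescence followed kinetically (480/540 nm).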

[6] = p53 small molecule agonists, cell-based qHTS assay with rat liver microsomes (AID 1963578)
Outline: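 Each plate received p53RE-bla cells, then compound, then rat liver microsomes and NADPH (both 0.5 mg/mL final). Plates were held 16 h at 37 C, and beta-lactamase activity was detected with LiveBLAzer over 2 h.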

[7] = biological target: 5-hydroxytryptamine receptor 2A (Homo sapiens) (UniProt P28223); assay: 5-hydroxytryptamine receptor 2A (HTR2A) small molecule agonists, cell-based qHTS assay (AID 1963587); further: nearly all actives have a fitted effect of over 30% in size; further: potency means the concentration at half of the fitted maximal effect
5-hydroxytryptamine receptor 2A (Homo sapiens), sequence (P28223 whole entry, looked up): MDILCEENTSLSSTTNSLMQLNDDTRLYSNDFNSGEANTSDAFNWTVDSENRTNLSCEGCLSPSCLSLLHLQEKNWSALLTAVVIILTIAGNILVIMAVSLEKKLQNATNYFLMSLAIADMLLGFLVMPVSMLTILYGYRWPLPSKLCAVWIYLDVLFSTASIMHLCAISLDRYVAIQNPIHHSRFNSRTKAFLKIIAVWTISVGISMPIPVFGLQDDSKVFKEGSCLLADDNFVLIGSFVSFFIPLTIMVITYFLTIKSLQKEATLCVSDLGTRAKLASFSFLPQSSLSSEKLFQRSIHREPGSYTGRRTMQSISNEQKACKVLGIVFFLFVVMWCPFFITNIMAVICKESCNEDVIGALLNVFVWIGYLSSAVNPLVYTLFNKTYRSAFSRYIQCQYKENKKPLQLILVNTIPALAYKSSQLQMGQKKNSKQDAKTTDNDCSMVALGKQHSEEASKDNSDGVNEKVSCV
Outline: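 HTR2A-CHO cells, plated 18 h at 37 C/5% CO2, dye-loaded 1 h at 37 C; compounds in DMSO added by pin tool (agonist mode). Intracellular calcium flux read as kinetic fluorescence on FDSS over 2 min at 1 s intervals.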

[8] = biological target: Muscarinic acetylcholine receptor M1 (Homo sapiens) (UniProt P11229); assay: Cholinergic receptor muscarinic 1 (CHRM1) small molecule antagonists, cell-based qHTS assay (AID 1963588); further: nearly all actives have a fitted effect of over 40% in size; further: potency means the concentration at half of the fitted maximal effect
Muscarinic acetylcholine receptor M1 (Homo sapiens), sequence (P11229 whole entry, looked up): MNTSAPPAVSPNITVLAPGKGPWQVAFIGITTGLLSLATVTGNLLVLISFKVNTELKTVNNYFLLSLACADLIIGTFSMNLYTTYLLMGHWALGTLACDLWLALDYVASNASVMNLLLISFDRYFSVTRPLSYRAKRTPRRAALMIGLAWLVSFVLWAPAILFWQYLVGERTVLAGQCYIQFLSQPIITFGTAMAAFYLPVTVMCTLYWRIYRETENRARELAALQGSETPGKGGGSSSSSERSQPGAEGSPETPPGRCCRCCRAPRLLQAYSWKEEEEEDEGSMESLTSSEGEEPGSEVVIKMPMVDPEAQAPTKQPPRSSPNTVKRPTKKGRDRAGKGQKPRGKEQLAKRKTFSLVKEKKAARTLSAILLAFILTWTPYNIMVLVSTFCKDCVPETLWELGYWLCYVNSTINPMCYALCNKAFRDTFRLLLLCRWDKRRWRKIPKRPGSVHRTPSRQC
Outline: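 Compounds were tested at 15 concentrations in three independent runs. Dye-loaded CHRM1-CHO cells were exposed 5 min at room temperature before stimulation by acetylcholine added at 50nM. Intracellular calcium was read kinetically on FDSS for 3 min.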

[9] = biological target: Muscarinic acetylcholine receptor M1 (Homo sapiens) (UniProt P11229); assay: Cholinergic receptor muscarinic 1 (CHRM1) small molecule agonists, cell-based qHTS assay (AID 1963589); further: nearly all actives have a fitted effect of over 35% in size
Outline: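 Kinetic fluorescence (1 s intervals) of calcium-sensitive dye in human M1 CHO cells after compound addition; cells pre-incubated 18 h at 37 C/5% CO2 and dye-loaded 1 h.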

[10] = biological target: D(2) dopamine receptor (Homo sapiens) (UniProt P14416); assay: Dopamine D2 receptor (DRD2) small molecule agonists, cell-based qHTS assay (AID 1963594); further: nearly all actives have a fitted effect of over 35% in size
D(2) dopamine receptor (Homo sapiens), sequence (P14416 whole entry, looked up): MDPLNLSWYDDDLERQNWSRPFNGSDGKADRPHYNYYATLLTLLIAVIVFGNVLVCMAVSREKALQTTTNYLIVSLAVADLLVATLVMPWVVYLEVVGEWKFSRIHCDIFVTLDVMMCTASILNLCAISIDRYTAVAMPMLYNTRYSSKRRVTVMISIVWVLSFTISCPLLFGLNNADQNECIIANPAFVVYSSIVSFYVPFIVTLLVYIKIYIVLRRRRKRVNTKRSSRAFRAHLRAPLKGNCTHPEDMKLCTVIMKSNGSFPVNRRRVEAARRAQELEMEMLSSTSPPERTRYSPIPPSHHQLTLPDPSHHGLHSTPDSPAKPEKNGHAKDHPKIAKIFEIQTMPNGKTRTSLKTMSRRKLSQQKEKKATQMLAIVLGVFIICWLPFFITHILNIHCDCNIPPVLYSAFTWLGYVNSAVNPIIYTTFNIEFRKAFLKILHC
Outline: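 HEK293 cells stably expressing DRD2 were cultured 24 h at 37 C, then given Ro20-1724 (0.1 mM final) and compounds for 10 min at room temperature. NKH477 (200nM) was then added for 30 min. cAMP was read by HTRF.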

[11] = biological target: D(2) dopamine receptor (Homo sapiens) (UniProt P14416); assay: Dopamine D2 receptor (DRD2) small molecule antagonists, cell-based qHTS assay (AID 1963595; active means well fitted inhibition curve with a large enough effect in the signal ratio in the repeat runs, with a control signal flat; the % refers to the signal ratio)
Outline: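 Antagonism was scored as restored cAMP in HEK293-DRD2 cells. These cells were stimulated with 200 nM NKH477 and 12 nM quinpirole for 30 min at room temperature, in the presence of 0.1 mM Ro20-1724.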

[12] = p53 small molecule agonists, cell-based qHTS assay with human liver microsomes: qHTS cell viability counter screen (AID 1963579); further: nearly all actives have a fitted effect of over 45% in size; further: potency means the concentration at half of the fitted maximal effect
Outline: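 Tox21 library compounds, delivered from DMSO stocks, were tested on p53RE-bla cells together with 0.5 mg/mL human liver microsomes and 0.5 mg/mL NADPH (final) over 16 h at 37 C; CellTiter-Glo luminescence served as the cytotoxicity measure.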

[13] = p53 small molecule agonists, cell-based qHTS assay with rat liver microsomes: qHTS cell viability counter screen (AID 1963580); further: nearly all actives have a fitted effect of over 45% in size
Outline: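 Counter screen for cytotoxicity under metabolic activation: rat liver microsomes and NADPH, 0.5 mg/mL final each, added with compounds to p53RE-bla HCT-116 cells; 16 h at 37 C, then ATP luminescence read.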

[14] = p53 small molecule agonists, cell-based qHTS assay: qHTS cell viability counter screen (AID 1963581); further: nearly all actives have a fitted effect of over 45% in size; further: potency means the concentration at half of the fitted maximal effect
Outline: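 qHTS counter screen: 16 h compound exposure at 37 C of p53RE-bla HCT-116 cells (4,000 per well, seeded 5 h prior), cell viability by ATP luminescence.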

[15] = p53 small molecule agonists, cell-based qHTS assay (AID 1963582; active means well fitted activation curve with a large enough effect in the signal ratio in the repeat runs, not every such curve was filed as active; the % refers to the signal ratio; further: potency means the concentration at half of the fitted maximal effect)
Outline: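 Measured: fluorescence from cleaved LiveBLAzer substrate. System: p53RE-bla cells, 16 h compound treatment at 37 C, 2 h substrate step at room temperature.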

[16] = biological target: 5-hydroxytryptamine receptor 2A (Homo sapiens) (UniProt P28223); assay: 5-hydroxytryptamine receptor 2A (HTR2A) small molecule antagonists, cell-based qHTS assay (AID 1963586); further: nearly all actives have a fitted effect of over 45% in size; further: potency means the concentration at half of the fitted maximal effect
Outline: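 CHO cells stably expressing human HTR2A were plated for 18 h at 37 C, then loaded with calcium dye for 1 h. Compounds were preincubated 5 min at room temperature before DOI (4 nM solution) was added. Kinetic fluorescence was read for 3 min.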

[17] = cAMP Responsive Elements (CRE) small molecule agonists, cell-based qHTS assay (AID 1963590)
Outline: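 Test agents in DMSO were incubated 3 h at 37 C/5% CO2 with CRE-bla HEK 293T cells seeded 18 h earlier; LiveBLAzer B/G FRET substrate was added and read after 2 h at room temperature.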

[18] = cAMP Responsive Elements (CRE) small molecule antagonists, cell-based qHTS assay (AID 1963591; active means well fitted inhibition curve with a large enough effect in the signal ratio in the repeat runs, not every such curve was filed as active; the % refers to the signal ratio; further: potency means the concentration at half of the fitted maximal effect)
Outline: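 Reporter line CRE-bla HEK 293T in dialyzed-FBS DMEM; cells preincubated 18 h, treated 3 h with compound plus NKH477 (0.25 uM final); LiveBLAzer FRET, 2 h RT.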

[19] = biological target: Beta-2 adrenergic receptor (Homo sapiens) (UniProt P07550); assay: Adrenergic beta2 receptor (ADRB2) small molecule antagonists, cell-based qHTS assay (AID 1963592); further: series mostly up to about 92 µM; nearly all actives have a fitted effect of over 50% in size
Beta-2 adrenergic receptor (Homo sapiens), sequence (P07550 whole entry, looked up): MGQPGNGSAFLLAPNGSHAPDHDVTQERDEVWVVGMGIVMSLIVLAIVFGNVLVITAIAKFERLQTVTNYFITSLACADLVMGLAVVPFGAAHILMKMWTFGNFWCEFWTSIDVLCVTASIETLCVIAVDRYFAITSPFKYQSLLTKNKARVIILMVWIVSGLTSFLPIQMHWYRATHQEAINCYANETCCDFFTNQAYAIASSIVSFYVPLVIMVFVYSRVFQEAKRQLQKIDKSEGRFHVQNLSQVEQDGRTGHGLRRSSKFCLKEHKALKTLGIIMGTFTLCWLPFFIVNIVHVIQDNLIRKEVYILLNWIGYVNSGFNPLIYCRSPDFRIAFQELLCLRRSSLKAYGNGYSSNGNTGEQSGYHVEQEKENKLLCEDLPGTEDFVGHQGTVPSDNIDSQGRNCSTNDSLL
Outline: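 Assay format: CHO-ADRB2 cells, 18-20hr seeding at 37C/5% CO2, then compound plus 1nM isoproterenol agonist mix for 0.5hr RT. Homogeneous time-resolved fluorescence cAMP detection after 1hr, expressed as 665/615 nm ratio.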

[20] = biological target: Beta-2 adrenergic receptor (Homo sapiens) (UniProt P07550); assay: Adrenergic beta2 receptor (ADRB2) small molecule agonists, cell-based qHTS assay (AID 1963593);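 further: CHO cells stably overexpressing human ADRB2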
Outline: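 CHO cells stably over-expressing ADRB2 were plated overnight at 37C, then dosed with compounds plus a stimulation mix containing 100uM IBMX and 25uM Ro-20-1724 for 0.5hr at room temperature. cAMP was measured by HTRF competition, 1hr.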

| SMILES | Potency [1] | Potency [2] | Potency [3] | Potency [4] | Potency [5] | Potency [6] | Potency [7] | Potency [8] | Potency [9] | Potency [10] | Potency [11] | Potency [12] | Potency [13] | Potency [14] | Potency [15] | Potency [16] | Potency [17] | Potency [18] | Potency [19] | Potency [20] |
| --- | --- | --- | --- | --- | --- | --- | --- | --- | --- | --- | --- | --- | --- | --- | --- | --- | --- | --- | --- | --- |
| CC(=O)OC(OC(C)=O)c1ccc([N+](=O)[O-])o1 | 62.2 µM (active) | 24.8 µM (active) | inactive | inactive | inactive | inactive | inactive | inactive | inactive | inactive | inactive |  |  |  |  |  |  |  |  |  |
| CC(=O)OC/C=C(/C)CCC=C(C)C | inactive | inactive | inactive | inactive | inactive | inactive | inactive | inactive | inactive | inactive | inactive | inactive | inactive | inactive | inactive | inactive | inactive | inactive | inactive | inactive |
| Nc1ccc(-c2ccc(F)cc2)cc1 | inactive | inactive | inactive | inactive | inactive |  | inactive | inactive | inactive | inactive | inactive |  | inactive | inactive | inactive |  | inactive |  |  |  |
| CCCOc1ccc2c(c1)CC[C@@H]1[C@@H]2CC[C@]2(C)C(OC)CC[C@@H]12 (some centres undefined) | inactive | inactive | inactive | inactive | inactive | inactive | inactive | inactive | inactive | inactive |  | inactive | inactive | inactive | inactive | inactive | inactive | inactive | inactive | inactive |
| C[Si](C)(C)C | inactive | inactive | inactive | inactive | inactive |  | inactive | inactive | inactive |  | inactive | inactive |  | inactive | inactive |  | inactive | inactive |  |  |
| O=C(O)[C@H](O)c1ccccc1 | inactive | inactive | inactive | inactive | inactive | inactive | inactive | inactive | inactive |  | inactive | inactive | inactive | inactive | inactive | inactive | inactive | inactive | inactive | inactive |
| NC(=O)[C@@H]1CSSCCC(=O)N[C@@H](CCCCN=C(N)N)C(=O)NCC(=O)N[C@@H](CC(=O)O)C(=O)N[C@@H](Cc2c[nH]c3ccccc23)C(=O)N2CCC[C@H]2C(=O)N1 ([Mpa][hArg]GDWPC-NH2; disulfide 1-7) | inactive | inactive | inactive | inactive | inactive |  |  |  |  | inactive | inactive | inactive | inactive |  |  |  | inactive | inactive | inactive | inactive |
| O=C=NC1CCC(CC2CCC(N=C=O)CC2)CC1 (centres undefined) | 12.2 µM (active) | inactive | inactive | inactive | inactive |  | 1.95 µM (active) | 4.21 µM (active) | inactive | inactive |  | inactive | inactive | inactive | inactive | 2.98 µM (active) | inactive | inactive | inactive | inactive |
| CC(C)C[C@H](NC(=O)[C@H](Cc1ccccc1)NC(=O)c1cnccn1)B(O)O | 0.596 µM (active) | 0.0422 µM (active) | inactive | inactive | inactive |  | inactive | inactive | inactive | inactive | inactive | 0.89 µM (active) |  | 0.707 µM (active) | 0.0141 µM (active) | inactive | inactive | 0.944 µM (active) | inactive |  |
| OCCCCCO | inactive | inactive | inactive | inactive | inactive | inactive | inactive | inactive | inactive |  | inactive | inactive | inactive | inactive | inactive | inactive | inactive | inactive | inactive | inactive |
| CCCCNC1CC(C)(C)NC(C)(C)C1 | inactive | inactive | inactive | inactive | inactive |  | inactive | inactive |  | inactive | inactive | inactive | inactive | inactive | inactive | inactive | inactive | inactive | inactive | inactive |
| C[C@]12CC[C@H]3C(=CCc4cc(O)ccc43)[C@@H]1CCC2=O | inactive | inactive | inactive | inactive | inactive |  | inactive | inactive | inactive | inactive | inactive | inactive | inactive | inactive | inactive | inactive | inactive |  | inactive | inactive |
| O=C[C@@H](O)[C@H](O)[C@H](O)CO | inactive | inactive | inactive | inactive | inactive |  |  | inactive | inactive | inactive | inactive | inactive | inactive | inactive | inactive | inactive | inactive | inactive |  | inactive |
| c1csc(SSc2cccs2)c1 | 15.4 µM (active) | 6.11 µM (active) | inactive | inactive | inactive |  | inactive | inactive | inactive |  | inactive | inactive |  | inactive | inactive | inactive | inactive | inactive | inactive | inactive |
